A selection: hits, their analogues and other compounds. The true share with any hit is near 19%.
IL1B secr inh: qHTS for Inhibitors of Inflammasome Signaling: IL-1-beta AlphaLISA Primary Screen; activity change, % at 57.5 µM; 4.7% of 360,000 active; AID 743279, 2014; THP-1 LPS/ATP IL-1B secretion, AlphaLISA, 16 h; stronger effect = lower value; in the data active = activity change below about -50%; inconclusive = mostly about -30% to -49%
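THP-1 cells pretreated 1 hr with compounds (up to 57.5 uM final), then stimulated with LPS (250 ng/mL final) plus ATP (1.25 mM final); secreted IL-1B measured by AlphaLISA after 16 hr, decreased signal indicating inhibition.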
HT1080 IDH1KD tx: qHTS for induction of synthetic lethality in tumor cells producing 2HG: qHTS for the HT-1080-IDH1KD cell line | HT-1080 IDH1 knockdown viability, ATP luminescence, 48 h | Potency, µM (doses to about 46.1 µM), hits mostly cytotoxic | AID 686971, 2013 | 2% of 360,000 active
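IDH1KD HT-1080 cells, 750/well, RPMI + 5% FBS; compound pinned after 2 h settling; 48 h, 37 °C; CellTiter-Glo luminescence; % activity normalised to DMSO and no-cell wells; curves fitted, classed by r2 and efficacy.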
DT40 TDP1 no CPT: qHTS for Inhibitors of human tyrosyl-DNA phosphodiesterase 1 (TDP1): qHTS in cells in absence of CPT; DT40 Tdp1-/- hTDP1 cells, no CPT, ATP luminescence, 48 h; Potency, µM (top dose mostly 46.2 µM), hits mostly inhibitors; 15% of 420,000 active; AID 686978, 2013; note: nearly all actives have a fitted effect of over 55% in size
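Chicken DT40 Tdp1-/- cells complemented with human TDP1, screened without camptothecin (DMSO vehicle only), 400 cells/well. Compounds pin-transferred, cells incubated at 37 °C for at least 48 hr. Growth read as ATP-dependent luminescence (CellTiter-Glo, 30 min at RT).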
DT40 TDP1 CPT: qHTS for Inhibitors of human tyrosyl-DNA phosphodiesterase 1 (TDP1): qHTS in cells in presence of CPT | chicken DT40 Tdp1-/-;hTDP1 cells + 20 nM CPT, ATP luminescence, 48 h | 12% of 420,000 active | Potency, µM (top dose mostly 46.2 µM), hits mostly inhibitors; note: nearly all actives have a fitted effect of over 55% in size
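Chicken DT40 Tdp1-/- cells complemented with human TDP1, 400 cells/well, exposed to compounds plus 20 nM camptothecin for at least 48 h at 37 C; viability read as ATP content by CellTiter-Glo luminescence.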
HT1080-NT tox: qHTS for induction of synthetic lethality in tumor cells producing 2HG: qHTS for the HT-1080-NT fibrosarcoma cell line | HT-1080-NT fibrosarcoma viability, CellTiter-Glo ATP luminescence, 48 h | Potency, µM (top dose mostly 46.1 µM), usual class: cytotoxic | 1.6% of 360,000 active;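 note: NT is the 2HG producing partner of a matched IDH1 knockdown line; nearly all actives have a fitted effect of over 55% in size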
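Toxicity toward the 2HG-producing NT line was scored as %Activity, normalised to DMSO and no-cell wells, from CellTiter-Glo luminescence after 48 hours' treatment.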
Hits are given with their value; 0 = inactive; ? = inconclusive; - = no result shown. Unless noted, calls come from the whole dose curve; as a rule, active = well fitted curve in the direction sought with a large enough effect; inconclusive = small, poorly fitted or top-dose-only effect, or another doubt; inactive = no such curve, though single readings can be large; an effect the other way counts as inactive or inconclusive.

SMILES	IL1B secr inh	HT1080 IDH1KD tx	DT40 TDP1 no CPT	DT40 TDP1 CPT	HT1080-NT tox
CCc1ccc(Nc2cc(C(=O)NCCCN(C)c3ccccc3)c3ccccc3n2)cc1	-	-	13µM	?	-
CC(C)C(=O)NC(c1ccccc1)c1cc([N+](=O)[O-])c2cccnc2c1O (configuration not stated)	0	16µM	?	18µM	?
CC(C)NC(=O)N(C)C[C@H]1Oc2c(NC(=O)c3ccc(-c4nccs4)cc3)cccc2C(=O)N([C@@H](C)CO)C[C@H]1C	0	0	?	?	0
COc1ccc(CNC(=O)Cn2nc3c(cc2=O)CCCC3)cc1	-	-	0	0	-
CCOC(=O)C1OC1C(=O)NC(CC(C)C)C(=O)NCCC(C)C (configuration not stated)	-	-	0	?	-
COc1ccccc1-c1ccccc1C1=CC(=O)CC(C)(C)C1=O	0	0	0	0	0
CNC(=O)C1CCN(S(=O)(=O)c2c(C)noc2/C=C/c2ccc(OC)cc2)CC1	0	0	0	0	0
O=c1[nH]c(/C=C2\C=Nc3ccccc32)c(O)n1Cc1ccccc1F	-97	?	?	?	0
C[C@@H]1CCCCO[C@@H](CN(C)C(=O)Nc2ccc3c(c2)OCO3)[C@@H](C)CN([C@H](C)CO)C(=O)c2cc(N(C)C)ccc2O1	0	0	?	0	0
O=C(COc1ccc([N+](=O)[O-])cc1)NNC(=O)Nc1ccccc1F	0	3.66µM	0	0	4.11µM
Cc1ccccc1-c1noc(-c2cc(-c3ccc(F)cc3)n[nH]2)n1	-	-	23µM	21µM	-
COc1cccc(OCCn2c(-c3ccc(Cl)cc3)nc3ccccc3c2=O)c1	-	-	0	0	-
COc1cccc(Nc2c3c(nc4c(-c5ccccc5)c(C)nn24)CCC3)c1	0	0	13µM	0	0
CN(C)/C=C1\SC(=S)N(N2C(=O)C3C4C=CC(C4)C3C2=O)C1=O (configuration not stated)	0	0	0	0	0
COc1cccc(Cn2c(=O)c(-c3ccc(Cl)cc3)nc3cnc(N4CCNCC4)nc32)c1	-	-	5.8µM	5.8µM	-
CCOC(=O)CSc1nc2sc3c(c2c(=O)n1-c1ccc(OC)cc1)CC(C(C)C)OC3 (configuration not stated)	-	-	0	0	-
CC(C)CCNC(=O)c1cc(S(=O)(=O)N2CCC3(CC2)OCCO3)ccc1F	0	0	?	?	0
CC1=C(C(=O)N2CCOCC2)CC(CC(=O)NCc2cccs2)C(=O)N1CCC1=CCCCC1 (configuration not stated)	0	0	?	?	0
Cc1ccc(CNC(=O)CSc2ncccn2)cc1	0	0	0	0	0
C/C(=C(\CCO)SS/C(CCO)=C(\C)N(C=O)Cc1cnc(C)nc1N)N(C=O)Cc1cnc(C)nc1N	-	-	0	0	-
C=C1CCC[C@]2(C)C[C@H]3OC(=O)C(CNC(C)(CO)CO)[C@H]3CC12 (some centres not stated)	-96	?	21µM	?	0
COc1ccc(-c2csc(-c3c(N)c(C(=O)c4ccccc4)n4ccccc34)n2)cc1OC	-	-	2.3µM	4.1µM	-
Cc1ccc(/C=N/NC(=O)c2n[nH]c3c2CCCC3)cc1	-	0.13µM	0.92µM	0.82µM	0.16µM
